Experimental data published in ChEMBL document CHEMBL1961873, “Compounds: GSK PKIS; Assays: Nanosyn kinase panel” (2012).

How the values were obtained:
[1] = molecular target: T1, Serine/threonine-protein kinase Nek9 (Homo sapiens) (UniProt Q8TD19); settings: at 1 µM;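 further: each value is a mean percent inhibition of NEK9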
T1 sequence (whole entry): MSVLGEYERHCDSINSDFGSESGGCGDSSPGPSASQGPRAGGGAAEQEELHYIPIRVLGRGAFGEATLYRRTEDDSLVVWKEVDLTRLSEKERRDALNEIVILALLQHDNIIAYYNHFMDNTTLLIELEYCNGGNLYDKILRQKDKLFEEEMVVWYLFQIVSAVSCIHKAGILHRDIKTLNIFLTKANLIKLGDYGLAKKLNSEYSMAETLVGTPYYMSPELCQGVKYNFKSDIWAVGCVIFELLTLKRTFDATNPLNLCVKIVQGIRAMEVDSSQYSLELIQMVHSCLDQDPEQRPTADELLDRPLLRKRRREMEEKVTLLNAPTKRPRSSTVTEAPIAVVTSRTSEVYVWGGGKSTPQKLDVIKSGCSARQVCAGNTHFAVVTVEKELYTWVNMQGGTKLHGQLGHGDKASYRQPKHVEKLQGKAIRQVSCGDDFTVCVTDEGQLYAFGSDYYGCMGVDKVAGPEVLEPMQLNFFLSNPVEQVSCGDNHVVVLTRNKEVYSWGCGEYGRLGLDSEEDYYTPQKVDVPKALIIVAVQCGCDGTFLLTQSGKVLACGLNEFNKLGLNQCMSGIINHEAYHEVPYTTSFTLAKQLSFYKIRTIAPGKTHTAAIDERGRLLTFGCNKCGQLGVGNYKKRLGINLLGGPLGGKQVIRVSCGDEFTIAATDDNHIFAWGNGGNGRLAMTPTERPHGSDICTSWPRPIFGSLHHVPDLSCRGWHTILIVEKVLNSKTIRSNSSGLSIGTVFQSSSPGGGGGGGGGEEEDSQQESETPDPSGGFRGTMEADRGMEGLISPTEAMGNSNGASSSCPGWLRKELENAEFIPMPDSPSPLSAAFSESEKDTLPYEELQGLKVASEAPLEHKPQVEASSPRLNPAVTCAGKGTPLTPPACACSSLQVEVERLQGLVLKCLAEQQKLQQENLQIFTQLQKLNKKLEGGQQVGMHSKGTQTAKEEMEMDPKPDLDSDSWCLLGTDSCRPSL

[2] = molecular target: Serine/threonine-protein kinase PLK1 (Homo sapiens) (UniProt P53350); settings: at 0.1 µM
[3] = molecular target: Serine/threonine-protein kinase PLK1 (Homo sapiens) (UniProt P53350); settings: at 1 µM
[4] = molecular target: T2, Dual specificity protein kinase TTK (Homo sapiens) (UniProt P33981); settings: at 0.1 µM
T2 sequence (whole entry): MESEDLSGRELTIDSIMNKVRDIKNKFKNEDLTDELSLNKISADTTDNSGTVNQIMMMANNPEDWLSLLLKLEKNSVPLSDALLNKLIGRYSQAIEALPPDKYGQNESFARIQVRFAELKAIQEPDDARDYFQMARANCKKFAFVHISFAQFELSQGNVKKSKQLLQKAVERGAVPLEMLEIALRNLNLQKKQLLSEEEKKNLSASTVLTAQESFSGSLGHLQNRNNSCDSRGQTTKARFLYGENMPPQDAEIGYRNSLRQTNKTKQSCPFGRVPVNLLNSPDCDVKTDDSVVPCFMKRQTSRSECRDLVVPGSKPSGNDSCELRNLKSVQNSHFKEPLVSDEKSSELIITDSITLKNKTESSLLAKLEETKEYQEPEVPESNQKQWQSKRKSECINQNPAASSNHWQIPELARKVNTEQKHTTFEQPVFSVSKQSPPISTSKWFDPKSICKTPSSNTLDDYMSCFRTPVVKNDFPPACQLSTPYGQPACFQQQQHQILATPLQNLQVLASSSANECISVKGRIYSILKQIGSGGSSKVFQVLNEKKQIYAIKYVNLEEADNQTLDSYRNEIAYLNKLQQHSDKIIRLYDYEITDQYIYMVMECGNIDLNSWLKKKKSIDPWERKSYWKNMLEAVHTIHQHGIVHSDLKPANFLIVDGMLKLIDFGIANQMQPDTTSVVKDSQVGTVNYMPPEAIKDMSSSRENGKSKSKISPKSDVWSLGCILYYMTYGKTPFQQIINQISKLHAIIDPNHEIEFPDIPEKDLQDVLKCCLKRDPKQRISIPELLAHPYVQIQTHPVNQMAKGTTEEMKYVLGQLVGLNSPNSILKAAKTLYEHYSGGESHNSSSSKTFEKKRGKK

[5] = test system: T3, Receptor-type tyrosine-protein kinase FLT3 (Homo sapiens), P36888 [D835Y]; settings: at 1 µM
T3 sequence (whole entry): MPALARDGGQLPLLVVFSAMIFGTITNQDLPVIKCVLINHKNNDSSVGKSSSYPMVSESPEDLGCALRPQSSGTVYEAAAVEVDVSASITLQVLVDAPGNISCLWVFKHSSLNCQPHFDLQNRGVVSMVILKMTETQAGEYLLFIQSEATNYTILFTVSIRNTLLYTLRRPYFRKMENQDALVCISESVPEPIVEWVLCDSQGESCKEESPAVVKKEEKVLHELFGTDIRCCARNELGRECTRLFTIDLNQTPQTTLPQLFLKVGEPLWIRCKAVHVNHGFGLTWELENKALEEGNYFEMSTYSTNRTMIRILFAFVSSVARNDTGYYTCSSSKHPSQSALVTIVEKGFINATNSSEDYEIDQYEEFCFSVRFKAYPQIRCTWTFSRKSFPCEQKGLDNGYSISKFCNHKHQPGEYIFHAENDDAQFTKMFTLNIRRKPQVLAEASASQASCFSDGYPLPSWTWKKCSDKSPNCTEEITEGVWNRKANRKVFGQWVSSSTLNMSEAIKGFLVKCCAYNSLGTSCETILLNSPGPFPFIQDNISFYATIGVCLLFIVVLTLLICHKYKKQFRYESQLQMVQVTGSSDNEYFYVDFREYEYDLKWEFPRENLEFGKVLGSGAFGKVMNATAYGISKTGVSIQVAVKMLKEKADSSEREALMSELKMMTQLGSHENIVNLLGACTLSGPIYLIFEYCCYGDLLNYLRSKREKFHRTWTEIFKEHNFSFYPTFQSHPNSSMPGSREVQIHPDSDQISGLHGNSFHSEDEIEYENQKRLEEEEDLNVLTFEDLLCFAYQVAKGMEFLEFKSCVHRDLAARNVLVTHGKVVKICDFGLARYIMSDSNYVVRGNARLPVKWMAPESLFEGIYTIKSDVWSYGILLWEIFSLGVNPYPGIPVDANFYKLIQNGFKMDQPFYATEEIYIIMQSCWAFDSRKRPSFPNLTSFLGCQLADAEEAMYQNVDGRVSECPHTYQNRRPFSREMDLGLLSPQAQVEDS

[6] = molecular target: Vascular endothelial growth factor receptor 3 (Homo sapiens) (UniProt P35916); settings: at 0.1 µM
[7] = molecular target: Vascular endothelial growth factor receptor 3 (Homo sapiens) (UniProt P35916); settings: at 1 µM
[8] = molecular target: Macrophage colony-stimulating factor 1 receptor (Homo sapiens) (UniProt P07333); settings: at 0.1 µM
[9] = molecular target: Macrophage colony-stimulating factor 1 receptor (Homo sapiens) (UniProt P07333); settings: at 1 µM
[10] = molecular target: Tyrosine-protein kinase Fyn (Homo sapiens) (UniProt P06241); settings: at 0.1 µM
[11] = molecular target: Tyrosine-protein kinase Fyn (Homo sapiens) (UniProt P06241); settings: at 1 µM
[12] = molecular target: Tyrosine-protein kinase HCK (Homo sapiens) (UniProt P08631); settings: at 0.1 µM
[13] = molecular target: Tyrosine-protein kinase HCK (Homo sapiens) (UniProt P08631); settings: at 1 µM
[14] = molecular target: Insulin-like growth factor 1 receptor (Homo sapiens) (UniProt P08069); settings: at 0.1 µM
[15] = molecular target: Insulin-like growth factor 1 receptor (Homo sapiens) (UniProt P08069); settings: at 1 µM
[16] = molecular target: Insulin receptor (Homo sapiens) (UniProt P06213); settings: at 0.1 µM
[17] = molecular target: Insulin receptor (Homo sapiens) (UniProt P06213); settings: at 1 µM
[18] = molecular target: Insulin receptor-related protein (Homo sapiens) (UniProt P14616); settings: at 0.1 µM
[19] = molecular target: Insulin receptor-related protein (Homo sapiens) (UniProt P14616); settings: at 1 µM
[20] = molecular target: T4, Tyrosine-protein kinase ITK/TSK (Homo sapiens) (UniProt Q08881); settings: at 0.1 µM;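 further: mean percent inhibition of ITK from the GSK PKIS screen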
T4 sequence (whole entry): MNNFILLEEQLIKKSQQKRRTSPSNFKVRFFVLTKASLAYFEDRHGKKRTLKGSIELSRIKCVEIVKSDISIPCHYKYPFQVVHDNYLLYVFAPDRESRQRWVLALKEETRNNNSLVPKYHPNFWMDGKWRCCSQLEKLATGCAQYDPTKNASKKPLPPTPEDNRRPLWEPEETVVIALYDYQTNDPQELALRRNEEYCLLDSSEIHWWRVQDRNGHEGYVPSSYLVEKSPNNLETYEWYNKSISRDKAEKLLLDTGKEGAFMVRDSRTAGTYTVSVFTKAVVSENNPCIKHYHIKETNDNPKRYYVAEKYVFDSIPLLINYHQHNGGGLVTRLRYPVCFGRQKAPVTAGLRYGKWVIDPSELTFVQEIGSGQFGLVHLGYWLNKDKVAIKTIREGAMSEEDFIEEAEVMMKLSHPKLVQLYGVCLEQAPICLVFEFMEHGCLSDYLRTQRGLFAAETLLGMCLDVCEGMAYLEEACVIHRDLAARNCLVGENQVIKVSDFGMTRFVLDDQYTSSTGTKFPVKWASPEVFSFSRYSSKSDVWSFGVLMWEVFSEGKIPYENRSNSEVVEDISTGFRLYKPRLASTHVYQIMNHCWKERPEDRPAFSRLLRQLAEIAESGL

Insulin receptor (Homo sapiens), sequence (P06213 28-758 limits assumed): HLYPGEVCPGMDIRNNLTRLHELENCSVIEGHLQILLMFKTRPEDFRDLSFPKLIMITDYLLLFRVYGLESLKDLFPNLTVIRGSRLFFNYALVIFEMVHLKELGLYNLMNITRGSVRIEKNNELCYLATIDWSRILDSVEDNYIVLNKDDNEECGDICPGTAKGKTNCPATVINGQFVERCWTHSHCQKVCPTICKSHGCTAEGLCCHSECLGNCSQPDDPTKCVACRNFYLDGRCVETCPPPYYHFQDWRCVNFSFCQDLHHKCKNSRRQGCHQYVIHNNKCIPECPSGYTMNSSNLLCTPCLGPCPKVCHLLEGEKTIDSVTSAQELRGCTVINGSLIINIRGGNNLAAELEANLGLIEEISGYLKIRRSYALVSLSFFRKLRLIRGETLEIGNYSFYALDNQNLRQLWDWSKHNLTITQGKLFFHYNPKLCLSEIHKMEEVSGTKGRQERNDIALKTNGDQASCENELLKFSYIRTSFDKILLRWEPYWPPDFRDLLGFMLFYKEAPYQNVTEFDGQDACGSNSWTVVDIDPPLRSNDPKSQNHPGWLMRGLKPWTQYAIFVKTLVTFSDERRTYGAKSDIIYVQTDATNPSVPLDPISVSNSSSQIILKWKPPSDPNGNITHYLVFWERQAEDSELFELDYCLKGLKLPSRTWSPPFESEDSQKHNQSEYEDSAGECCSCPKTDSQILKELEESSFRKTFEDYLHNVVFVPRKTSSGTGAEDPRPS
Insulin receptor (Homo sapiens), sequence (P06213 763-1382 limits assumed): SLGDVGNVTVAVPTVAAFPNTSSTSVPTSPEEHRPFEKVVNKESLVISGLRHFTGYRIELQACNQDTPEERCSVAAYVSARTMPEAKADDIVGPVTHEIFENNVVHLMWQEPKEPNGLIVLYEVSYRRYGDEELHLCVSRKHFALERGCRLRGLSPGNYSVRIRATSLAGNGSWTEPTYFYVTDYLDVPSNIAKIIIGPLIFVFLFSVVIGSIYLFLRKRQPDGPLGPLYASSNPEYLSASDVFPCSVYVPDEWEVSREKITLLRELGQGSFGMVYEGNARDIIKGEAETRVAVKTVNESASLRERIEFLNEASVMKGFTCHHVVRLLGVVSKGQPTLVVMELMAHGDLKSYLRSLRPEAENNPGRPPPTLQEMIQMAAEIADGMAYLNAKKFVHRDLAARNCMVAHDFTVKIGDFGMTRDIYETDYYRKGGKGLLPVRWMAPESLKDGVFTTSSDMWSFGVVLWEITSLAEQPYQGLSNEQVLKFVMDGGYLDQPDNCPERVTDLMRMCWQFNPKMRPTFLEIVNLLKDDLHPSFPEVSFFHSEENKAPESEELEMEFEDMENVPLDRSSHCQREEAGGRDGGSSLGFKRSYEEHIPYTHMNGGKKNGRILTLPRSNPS
Vascular endothelial growth factor receptor 3 (Homo sapiens), sequence (P35916 whole entry): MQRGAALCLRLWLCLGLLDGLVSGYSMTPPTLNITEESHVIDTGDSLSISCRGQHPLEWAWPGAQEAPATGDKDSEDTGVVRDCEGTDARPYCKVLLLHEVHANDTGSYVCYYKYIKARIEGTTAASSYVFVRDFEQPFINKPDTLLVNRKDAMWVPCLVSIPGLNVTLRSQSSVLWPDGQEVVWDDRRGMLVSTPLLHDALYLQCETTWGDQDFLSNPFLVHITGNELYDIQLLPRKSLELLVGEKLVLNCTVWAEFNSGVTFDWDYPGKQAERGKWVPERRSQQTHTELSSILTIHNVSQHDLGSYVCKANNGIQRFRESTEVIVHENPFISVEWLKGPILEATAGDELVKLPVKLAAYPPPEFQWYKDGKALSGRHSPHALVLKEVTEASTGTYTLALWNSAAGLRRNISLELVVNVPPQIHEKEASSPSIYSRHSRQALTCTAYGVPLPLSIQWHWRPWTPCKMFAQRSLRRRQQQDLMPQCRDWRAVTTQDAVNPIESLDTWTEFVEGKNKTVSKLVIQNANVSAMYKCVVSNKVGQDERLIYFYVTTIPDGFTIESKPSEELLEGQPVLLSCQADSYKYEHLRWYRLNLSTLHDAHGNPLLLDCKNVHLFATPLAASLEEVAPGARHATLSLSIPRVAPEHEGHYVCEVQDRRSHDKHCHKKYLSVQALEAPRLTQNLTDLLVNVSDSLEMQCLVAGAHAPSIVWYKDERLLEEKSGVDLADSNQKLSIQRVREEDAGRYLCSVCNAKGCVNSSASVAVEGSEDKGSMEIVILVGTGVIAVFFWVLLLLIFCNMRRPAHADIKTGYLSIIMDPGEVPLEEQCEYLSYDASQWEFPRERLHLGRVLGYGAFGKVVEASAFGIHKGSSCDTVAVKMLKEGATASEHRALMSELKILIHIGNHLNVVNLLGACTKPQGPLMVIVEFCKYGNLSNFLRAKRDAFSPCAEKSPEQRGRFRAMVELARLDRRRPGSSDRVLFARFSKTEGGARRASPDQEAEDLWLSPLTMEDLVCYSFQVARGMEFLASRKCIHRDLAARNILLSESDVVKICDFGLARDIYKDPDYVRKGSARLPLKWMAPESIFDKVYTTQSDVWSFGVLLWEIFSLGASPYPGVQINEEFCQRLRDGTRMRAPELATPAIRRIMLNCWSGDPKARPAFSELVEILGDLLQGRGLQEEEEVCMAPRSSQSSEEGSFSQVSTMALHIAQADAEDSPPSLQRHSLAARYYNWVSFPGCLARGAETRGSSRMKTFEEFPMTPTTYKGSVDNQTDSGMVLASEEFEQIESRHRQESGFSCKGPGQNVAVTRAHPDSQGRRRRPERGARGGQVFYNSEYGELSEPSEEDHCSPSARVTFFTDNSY
Insulin receptor-related protein (Homo sapiens), sequence (P14616 27-742 limits assumed): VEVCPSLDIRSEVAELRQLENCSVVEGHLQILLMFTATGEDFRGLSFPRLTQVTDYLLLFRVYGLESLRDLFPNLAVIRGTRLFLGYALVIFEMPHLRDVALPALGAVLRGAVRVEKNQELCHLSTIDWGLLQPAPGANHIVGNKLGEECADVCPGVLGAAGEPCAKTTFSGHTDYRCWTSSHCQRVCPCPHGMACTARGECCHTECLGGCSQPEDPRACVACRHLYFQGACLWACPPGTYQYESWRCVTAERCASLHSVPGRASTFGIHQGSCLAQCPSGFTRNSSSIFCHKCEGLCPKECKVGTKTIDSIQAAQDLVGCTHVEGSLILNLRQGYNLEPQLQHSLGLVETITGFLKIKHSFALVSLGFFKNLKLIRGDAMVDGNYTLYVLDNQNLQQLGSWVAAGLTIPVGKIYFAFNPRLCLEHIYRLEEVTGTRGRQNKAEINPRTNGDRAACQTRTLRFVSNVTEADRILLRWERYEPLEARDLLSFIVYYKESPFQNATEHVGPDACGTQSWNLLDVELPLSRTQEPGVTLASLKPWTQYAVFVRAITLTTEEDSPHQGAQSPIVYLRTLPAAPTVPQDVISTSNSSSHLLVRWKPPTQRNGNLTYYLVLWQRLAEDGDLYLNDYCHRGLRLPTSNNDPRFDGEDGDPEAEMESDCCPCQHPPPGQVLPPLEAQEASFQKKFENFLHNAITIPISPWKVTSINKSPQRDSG
Insulin receptor-related protein (Homo sapiens), sequence (P14616 747-1297 limits assumed): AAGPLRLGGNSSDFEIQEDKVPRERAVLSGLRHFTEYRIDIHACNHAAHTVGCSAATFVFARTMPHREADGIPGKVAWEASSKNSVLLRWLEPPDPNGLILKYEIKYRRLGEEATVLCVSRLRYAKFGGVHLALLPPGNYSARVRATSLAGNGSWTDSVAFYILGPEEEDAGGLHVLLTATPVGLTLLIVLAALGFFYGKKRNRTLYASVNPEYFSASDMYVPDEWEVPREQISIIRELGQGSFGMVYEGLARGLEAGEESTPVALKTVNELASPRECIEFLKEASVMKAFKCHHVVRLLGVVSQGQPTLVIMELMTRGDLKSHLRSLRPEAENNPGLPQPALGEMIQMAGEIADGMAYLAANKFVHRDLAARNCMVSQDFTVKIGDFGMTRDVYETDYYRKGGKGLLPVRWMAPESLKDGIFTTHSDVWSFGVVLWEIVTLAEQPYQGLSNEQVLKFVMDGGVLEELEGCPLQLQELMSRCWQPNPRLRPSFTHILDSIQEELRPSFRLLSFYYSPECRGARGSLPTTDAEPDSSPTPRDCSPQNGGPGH
Tyrosine-protein kinase Fyn (Homo sapiens), sequence (P06241 2-537 limits assumed): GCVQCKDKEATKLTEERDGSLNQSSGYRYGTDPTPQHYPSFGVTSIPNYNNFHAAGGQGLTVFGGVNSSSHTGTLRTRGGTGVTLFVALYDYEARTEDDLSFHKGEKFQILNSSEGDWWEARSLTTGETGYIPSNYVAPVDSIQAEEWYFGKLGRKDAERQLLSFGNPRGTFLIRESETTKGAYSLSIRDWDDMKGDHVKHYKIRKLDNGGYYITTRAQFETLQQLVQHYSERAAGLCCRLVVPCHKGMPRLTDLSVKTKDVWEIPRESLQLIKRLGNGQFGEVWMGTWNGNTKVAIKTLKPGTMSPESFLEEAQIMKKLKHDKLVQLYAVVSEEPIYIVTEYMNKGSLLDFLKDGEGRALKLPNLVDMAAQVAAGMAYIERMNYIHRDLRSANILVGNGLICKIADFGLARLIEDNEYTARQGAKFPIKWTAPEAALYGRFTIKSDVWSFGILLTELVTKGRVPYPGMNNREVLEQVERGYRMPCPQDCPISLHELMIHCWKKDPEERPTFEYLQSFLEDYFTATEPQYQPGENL
Tyrosine-protein kinase HCK (Homo sapiens), sequence (P08631 2-526 limits assumed): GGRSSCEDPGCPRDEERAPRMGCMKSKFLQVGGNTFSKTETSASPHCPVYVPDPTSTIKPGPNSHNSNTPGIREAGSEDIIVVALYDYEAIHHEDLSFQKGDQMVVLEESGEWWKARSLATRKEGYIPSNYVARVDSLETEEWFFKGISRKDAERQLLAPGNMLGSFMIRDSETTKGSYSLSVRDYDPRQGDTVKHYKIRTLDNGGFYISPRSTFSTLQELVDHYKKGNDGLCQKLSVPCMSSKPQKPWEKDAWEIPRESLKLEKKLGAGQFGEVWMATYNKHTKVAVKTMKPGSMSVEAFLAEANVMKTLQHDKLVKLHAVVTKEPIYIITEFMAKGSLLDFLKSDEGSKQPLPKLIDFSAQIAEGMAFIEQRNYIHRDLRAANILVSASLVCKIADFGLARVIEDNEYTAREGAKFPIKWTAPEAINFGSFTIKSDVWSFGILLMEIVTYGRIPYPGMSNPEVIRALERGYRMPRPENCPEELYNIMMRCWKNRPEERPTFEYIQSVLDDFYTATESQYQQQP

Row | Structure (SMILES) | inhibition [1] | inhibition [2] | inhibition [3] | inhibition [4] | inhibition [5] | inhibition [6] | inhibition [7] | inhibition [8] | inhibition [9] | inhibition [10] | inhibition [11] | inhibition [12] | inhibition [13] | inhibition [14] | inhibition [15] | inhibition [16] | inhibition [17] | inhibition [18] | inhibition [19] | inhibition [20]
1 | CCc1cccc(CC)c1/C=C/c1cncc(C(=O)NC)c1 | -1.94% | 1.32% | 1.99% | 3.43% | 4.06% | 1.11% | 2.42% | -1.63% | 6.91% | 3.51% | 3.44% | 5.19% | 10% | 3.36% | 3.86% | 1.7% | 1.65% | 5.5% | 2.06% | 0.83%
2 | NC(=O)c1ccc(Oc2nccc(-c3c(-c4ccc(F)cc4)ncn3C3CCNCC3)n2)cc1 | 4.67% | 5.93% | 9.34% | 8.68% | 1.08% | 7.32% | 4.57% | 5.61% | 6.15% | 2.66% | 3.44% | 6.86% | 8.21% | 5.51% | 7.32% | 7.88% | 6.48% | 3.06% | 4.99% | 3.1%
3 | Cc1ccc(C(=O)NC(C)C)cc1-c1ccc(C(=O)NCC2CC2)cc1 | 4.93% | -2.88% | 0.01% | -5.71% | 5.33% | 1.2% | 2.58% | -3.16% | 0.94% | -0.23% | 0.91% | -3.59% | -1.19% | -3.27% | -3.34% | -1.9% | -4.51% | -4.15% | -4.41% | -1.4%
4 | NC(=O)c1cc(-c2ccncc2)cc(-c2ccccc2)c1N | 3.74% | 4.45% | 5.13% | 8.7% | 2.51% | 2.14% | 6.17% | 22.8% | 64.8% | 6.39% | 37.6% | 12.1% | 43.7% | 5.73% | 5.9% | 6.28% | 6.25% | 2.11% | 1.56% | 1.61%
5 | N#Cc1ccc(Oc2nccc(-c3c(-c4ccc(F)cc4)ncn3C3CCNCC3)n2)cc1 | 9.35% | 4.8% | 4.75% | 8.02% | 4.07% | -3.29% | -0.83% | 0.11% | 9.12% | -0.87% | 3.01% | 5.66% | 5.1% | -0.43% | 0.96% | 3.29% | 3.86% | 3.14% | 4.24% | -0.47%
6 | COc1ccc(C2=C(N3CCc4ccccc43)C(=O)NC2=O)cc1 | 7.64% | 4.84% | 4.9% | 9.59% | 3.5% | 1.33% | 3.21% | 2.49% | 4.23% | 2.77% | 4.68% | 8.17% | 9.54% | 4.43% | 6.19% | 4.83% | 8.59% | 2.42% | 1.91% | 1.76%
7 | O=C1Nc2ccc(I)cc2C1=Cc1cc(Br)c(O)c(Br)c1 | 7.24% | 5.57% | 9.77% | 10.4% | 2.02% | 0.19% | -3.58% | 4.92% | 5.58% | 3% | 6.7% | 6.42% | 8.5% | 5.43% | 2.95% | 6.33% | 5.95% | 0.52% | 2.5% | 1.48%
8 | Cc1ccc(C(=O)NC2CCC2)cc1-c1ccc(C(=O)NCC2CC2)cc1 | 5.58% | 4.95% | 2.15% | 4.58% | 8.02% | 1.24% | 1% | -2.9% | 4.65% | 0.98% | 2.7% | 4.64% | 6.65% | 2.06% | 3.83% | 4.44% | 5.62% | 0.92% | 1.77% | 2.02%
9 | NC(=O)c1cc(-c2ccc(F)cc2)cc(-c2ccncc2)c1N | 19.1% | 5.25% | 2.93% | 11.9% | -3.97% | -0.28% | 0.18% | 2.97% | 15.4% | 0.07% | 5.17% | 6.59% | 7.14% | 2.14% | -0.61% | 5.25% | 5.27% | 1.58% | 1.32% | 0.92%
10 | O=C1NC(=O)C(c2cccc(Cl)c2)=C1Nc1ccc(Cl)c(C(=O)O)c1 | 2.04% | 4.93% | 2.75% | 5.47% | -3.79% | 3.32% | 12.2% | -0.3% | 10.7% | 0.43% | 6.23% | 3.57% | 3.65% | 2.14% | 3.35% | 4.57% | 7.53% | 1.75% | 1.42% | 1.1%
11 | Fc1ccc(-c2nc3n(c2-c2ccncc2)CCS3)cc1 | 6.52% | 3.85% | 4.09% | 6.93% | -0.91% | -8.43% |  | 0.95% | 1.38% | 0.03% | -3.64% | 4.65% | 7.02% | -2.12% | -4.05% | 7.27% | 5.39% | 2.11% | 1.09% | -1.96%
